About 83,000 compounds went through this panel and 20% of them were active in at least one assay; those are over-represented in the sample as a whole.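 Activity criterion: percent growth below 10, measured after cells in 96-well plates were exposed to a single compound concentration for 48 hours.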 A number with no mark means an inactive call. Active and inactive are the calls of the source.

The record followed here is PubChem BioAssay (NCI).

For this test, the system named is HL-60(TB) leukemia. The test is described as follows: NCI-60 one-dose screen, 48 h (100 = growth as untreated, 0 = no growth, -100 = all killed). To be noted: 10 µM unless noted.
As to `O=C(NCCCl)Nc1ncccc1OCc1ccccc1`, the growth was 90%.
For the molecule `CCCOCc1cn[nH]n1`, the growth was 105%.
For `O=Cc1ccc(O)c(O)c1`, the growth was 88%.
Then `C=C1C(=O)O[C@H]2[C@H]1CC/C(COC(=O)/C=C/c1c[nH]c3ccccc13)=C\CC[C@@]1(C)O[C@@H]21`, with -18.7% (active); and `Cc1csc(-c2nnc(Nc3ccc(Oc4ncccc4-c4ccnc(N)n4)cc3)c3ccccc23)c1`, with 12.9%.
With `O=C(c1ccccc1)C(Nc1ccccc1)c1ccccc1` (centres undefined), the growth is 84%.
Then `NS(=O)(=O)c1ccc(CCN2C(=O)/C(=C\c3ccc(Cl)cc3)C=C2c2ccc3ccccc3c2)cc1`, with 99.5%.
Under `COc1ccc(NC(=O)COCCOCCNC[C@@H]2C(=O)O[C@H]3[C@H]2CC/C(COC(=O)OC/C2=C/CC[C@@]4(C)O[C@H]4[C@H]4OC(=O)[C@@H](CN(C)C)[C@@H]4CC2)=C\CC[C@@]2(C)O[C@@H]32)c(O)c1C(N)=O` stands -48.2% (active).
In the case of `O=C1c2ccccc2C(=O)c2sc(Nc3cccc(Cl)c3)nc21`, the growth was -18.7% (active).
In the case of `COc1ccc2c(c1)CCCC21C(=O)Nc2c(Cl)cccc21` (centres undefined), the growth is 33.9%.
Then `COC(=O)C1CC(=O)N(C(=O)Nc2ccc(Cl)cc2Cl)C1` (centres undefined), with 97.8%.
On to `O=C(N/N=C\c1cc(Cl)ccc1O)N/N=C/c1cc(Cl)ccc1O`, for which the growth is 6.64% (active).
`COc1cccc(CC(C)=C(c2ccc(OCCCN(C)C)cc2)c2ccc(OCCCN(C)C)cc2)c1`: the growth is -68% (active).
Then `NS(=O)(=O)c1ccc(CCN2C(=O)c3cc(Cl)c(Cl)cc3C2=O)cc1`, with 86.5%.
